Assay results: PubChem BioAssay (NCATS)
Records with an inconclusive call do not appear. Active and inactive are the calls of the source. Calls come from the whole dose curve; as a rule, active = well fitted cell-killing curve with a large enough effect; inconclusive = small, poorly fitted or top-dose-only effect; inactive = no such curve, though single readings can be large or run the other way.
Potency is the fitted concentration of half-maximal effect.

Test: qHTS of pediatric cancer cell lines to identify multiple opportunities for drug repurposing: Primary screen for SK-N-MC cells (AID 1347093)
Details: SK-N-MC viability, CellTiter-Glo luminescence, 48 h; series mostly up to 46 µM
Method in brief: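 Metabolically active cells were quantified by ATP-dependent luminescence (CellTiter-Glo, 15 min at room temperature) following 48 h treatment. Cells had been plated at 500-1,000 per well and settled for 5 h beforehand.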
For CN(C)C(=S)SSC(=S)N(C)C, the Potency was 188 nM (active). With COc1ccc2c3c1O[C@H]1[C@@H](O)C=C[C@H]4[C@@H](C2)N(C)CC[C@@]341 the Potency was 33700 nM (active). With Cc1ccc([N+](=O)[O-])[c]2c1[O][Hg]2 the Potency was 94.4 nM (active).

Test: qHTS of pediatric cancer cell lines to identify multiple opportunities for drug repurposing: Primary screen for Saos-2 cells (AID 1347097); note: nearly all actives have a fitted effect of over 40% in size
Details: Saos-2 viability, CellTiter-Glo ATP luminescence, 48 h; series mostly up to 46 µM
Method in brief: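 Plated cells (500-1,000 per well, growth media) were allowed to settle for 5 hours, treated with compound dilutions for 48 hours, then lysed with CellTiter-Glo for 15 min at room temperature before luminescence reading.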
In the case of CN(C)C(=S)SSC(=S)N(C)C, the Potency is reported as 133 nM (active). In the case of COc1ccc2c3c1O[C@H]1[C@@H](O)C=C[C@H]4[C@@H](C2)N(C)CC[C@@]341, the Potency is reported as 37800 nM (active). For Cc1ccc([N+](=O)[O-])[c]2c1[O][Hg]2, the Potency was 106 nM (active).
